From the supplement of paper PMC8183993 come the findings set out here.

Counter-ions that a name gives are not always drawn. ± gives the standard deviation of the averaged measurements. The full ranking holds about 3,200 compounds; the median of “nuclei count (viability) relative to DMSO” is about 99, and the lowest 2% start at about 16. The sample holds the lowest values, similar compounds and a random draw of the others, so the mix is not that of the screen.

This test concerns U2OS. Description: nuclei count (viability) relative to DMSO (% of DMSO); higher = more viable cells. Particulars: 10 µM; 24 h. On the procedure:
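Primary image-based screen in U2OS cells: compounds at 10 uM for 24 h, then a 1 h o-propargyl-puromycin (OPP) pulse, click labelling, and high-throughput microscopy. Mean cytoplasmic OPP intensity and nuclei count were normalised to DMSO wells within each plate (DMSO = 100) and averaged over triplicate plates.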
`O=C1[C@@H]2[C@H]3CC[C@H](C3)[C@@H]2C(=O)N1C[C@@H]1CCCC[C@H]1CN1CCN(c2nsc3ccccc23)CC1` [Lurasidone HCl]: the nuclei count turned out to be 102.
To `CCN1CCN(c2ccc(Nc3cc(N(C)C(=O)Nc4c(Cl)c(OC)cc(OC)c4Cl)ncn3)cc2)CC1` belongs 96.4; to `CC(C)[C@H](NS(=O)(=O)c1ccc(-c2ccc(Br)cc2)cc1)C(=O)O`, 97.3.
For `CC1(C)C[C@@H]1C(=O)N/C(=C\CCCCSC[C@H](N)C(=O)O)C(=O)O` [Cilastatin sodium], the nuclei count was 96.7.
To `CC1(C)C[C@@H]1C(=O)N/C(=C\CCCCSC[C@H](N)C(=O)O)C(=O)O` [Cilastatin] belongs 91.5; to `COC1=CC(c2cc3ccccc3[nH]2)=N/C1=C\c1[nH]c(C)cc1C` [Obatoclax mesylate (GX15-070)], 45.5; to `CC[C@]12C=CCN3CC[C@@]4(c5cc([C@@]6(C(=O)OC)C[C@@H]7C[C@@H](C(C)(F)F)CN(Cc8c6[nH]c6ccccc86)C7)c(OC)cc5N(C)[C@H]4[C@@](O)(C(=O)OC)[C@@H]1OC(C)=O)[C@@H]32` [Vinflunine Tartrate], 14.1.
Regarding `CCC1=C[C@@H]2CN(C1)Cc1c([nH]c3ccccc13)[C@@](C(=O)OC)(c1cc3c(cc1OC)N(C)[C@H]1[C@@](O)(C(=O)OC)[C@H](OC(C)=O)[C@]4(CC)C=CCN5CC[C@]31[C@@H]54)C2` [Vinorelbine (Navelbine)], the nuclei count turned out to be 16.1.
In turn, `CC[C@]1(O)C[C@@H]2CN(CCc3c([nH]c4ccccc34)[C@@](C(=O)OC)(c3cc4c(cc3OC)N(C)[C@H]3[C@@](O)(C(=O)OC)[C@H](OC(C)=O)[C@]5(CC)C=CCN6CC[C@]43[C@@H]65)C2)C1` [Vinblastine] showed a nuclei count of 100.
With `CC[C@]1(O)C[C@H]2CN(CCc3c([nH]c4ccccc34)[C@@](C(=O)OC)(c3cc4c(cc3OC)N(C=O)[C@H]3[C@@](O)(C(=O)OC)[C@H](OC(C)=O)[C@]5(CC)C=CCN6CC[C@]43[C@@H]65)C2)C1` [Vincristine], the nuclei count is 18.1.
To `CC[C@]1(O)C[C@H]2CN(CCc3c([nH]c4ccccc34)[C@@](C(=O)OC)(c3cc4c(cc3OC)N(C=O)[C@H]3[C@@](O)(C(=O)OC)[C@H](OC(C)=O)[C@]5(CC)C=CCN6CC[C@]43[C@@H]65)C2)C1` [Vincristine sulfate] belongs 17.8; to `CC[C@]1(O)C[C@@H]2CN(CCc3c([nH]c4ccccc34)[C@@](C(=O)OC)(c3cc4c(cc3OC)N(C)[C@H]3[C@@](O)(C(=O)OC)[C@H](OC(C)=O)[C@]5(CC)C=CCN6CC[C@]43[C@@H]65)C2)C1` [Vinblastine sulfate], 16.8; to `O=C(c1cc(O)c(O)c(O)c1)c1ccc(O)c(O)c1O` [Exifone], 94.1.
To `COc1ccccc1N1CCN(CCN(C(=O)C2CCCCC2)c2ccccn2)CC1` belongs 101.
With `Cn1nc(C(C)(C)C)cc1C(=O)N[C@@H](Cc1cccc(Cl)c1)C(=O)NCC#N` [Cathepsin Inhibitor 1], the nuclei count came to 107.
Regarding `CC(C)c1cc(C(C)C)c(CC(=O)NS(=O)(=O)Oc2c(C(C)C)cccc2C(C)C)c(C(C)C)c1` [Avasimibe (CI-1011)], the nuclei count turned out to be 99.4.
With `NC(N)=S` [Thiourea], the nuclei count is 103.
To `Nc1nc(N)c2nc(-c3cccc(O)c3)cnc2n1` belongs 94.7 ± 4.5; to `c1ccc2sc(N3CCN(Cc4ccc5c(c4)OCO5)CC3)nc2c1` [2-[1-(4-Piperonyl)piperazinyl]benzothiazole], 111; to `CC(C)C[C@H](NC(=O)[C@H](CCc1ccccc1)NC(=O)CN1CCOCC1)C(=O)N[C@@H](Cc1ccccc1)C(=O)N[C@@H](CC(C)C)C(=O)[C@@]1(C)CO1` [Carfilzomib (PR-171)], 7.25.
To `CC(C)c1nc(CN(C)C(=O)N[C@@H](CCN2CCOCC2)C(=O)N[C@H](CC[C@H](Cc2ccccc2)NC(=O)OCc2cncs2)Cc2ccccc2)cs1` [Cobicistat (GS-9350)] belongs 96.2; to `C[C@H](N[C@@H](CCc1ccccc1)C(=O)O)C(=O)N1CCC[C@H]1C(=O)O` [Enalaprilat dihydrate], 94.3; to `CC1OC2(CS1)CN1CCC2CC1` (configuration not stated) [Cevimeline hydrochloride], 101.
In turn, `Cc1ccc(C(=O)c2cc(/C=C/C(=O)NO)n(C)c2)cc1` showed a nuclei count of 92.7.
`CN(Cc1ccccc1)C(=O)[C@H](Cc1ccc2ccccc2c1)NC(=O)[C@@H]1C[C@@H](O)CN1C(=O)c1cn(C)c2ccccc12` showed a nuclei count of 98.
As for `Cc1cc2c(cc1C1(c3ccc(C(=O)O)cn3)CC1)C(C)(C)CCC2(C)C`, the nuclei count was determined as 102.
To `CCc1cncnc1N1CCN(Cc2nc3ccc(C(F)(F)F)cc3[nH]2)CC1` belongs 99.88 ± 0.89; to `Cc1nc2ccc(NC(=O)Nc3ccnc4cccnc34)cc2o1`, 99.6.
For the molecule `NC(=O)Nc1sc(-c2ccc(F)cc2)cc1C(N)=O`, the nuclei count worked out at 47 ± 0.38.
Take `Cc1c(C(=O)NC2CCCCC2)sc2nc3ccc(N)cc3n12`: the nuclei count is 99.5.
To `NC(=O)Nc1cc(-c2cccc(F)c2)sc1C(=O)N[C@H]1CCCNC1` belongs 7.62; to `Cc1ccc2c(c1)C(=O)C1(O)CCN(c3ccccc3)C1=N2` (configuration not stated) [(?)-Blebbistatin], 96.3.
To `CC(C(=O)Nc1cccc(/N=C/c2c(O)ccc3ccccc23)c1)c1ccccc1` (configuration not stated) [Salermide] belongs 101; to `Cc1cc(/C=C/c2ccc3cc(N(C)C)ccc3[n+]2C)c(C)n1-c1ccccc1` [Pyrvinium pamoate], 6.32.
With `CN1CCN(CCc2ccc(Cl)c(Cl)c2)CC1` [BD 1063 dihydrochloride], the nuclei count was 104.
The molecule `OC(c1ccccc1)C1CCN(CCc2ccccc2)CC1` (configuration not stated) came in with a nuclei count of 99.4.
Molecule `NS(=O)(=O)c1cccc2c1c([N+](=O)[O-])cc1nc(O)c(O)nc12` gave a nuclei count of 98.7.
Turning to `NS(=O)(=O)c1cccc2c1c([N+](=O)[O-])cc1nc(O)c(O)nc12` [NBQX disodium salt], the nuclei count came to 109.
In the case of `CNC(=O)c1ccccc1Nc1nc(Nc2ccc(N3CCOCC3)cc2OC)ncc1Cl`, the nuclei count turned out to be 38.9 ± 1.6.
The molecule `CCOc1cc(N2CCC(O)CC2)ccc1Nc1ncc2c(n1)N(C)c1ccccc1C(=O)N2C` came in with a nuclei count of 95.5.
In turn, `COc1cc(N2CCC(N)CC2)ccc1Nc1ncc(Cl)c(-c2c[nH]c3ccccc23)n1` came in with a nuclei count of 7.03.
`CN(C(=O)c1ccc(F)cc1C(F)(F)F)C1CCN(c2nnc(-c3ccnn3C)c3ccccc23)CC1` came in with a nuclei count of 101.
